Reference: the supplement of paper PMC10849652
Of roughly 7,900 targets only a part is listed; those with a hit were picked by preference. About 0.6% of all pairs of compound and target were hits. Unmarked numbers belong to inactive results.

Tests used:
Experiment in all cases: log2 fold change, soluble protein after heating vs DMSO (PISA); higher = thermal stabilisation; K562 cells, 10 uM, 30 min; active = over 0.2 and 3.5 SD of the protein, either way, in both replicates (recomputed)
[1] = compound: CN1CCN(CCOc2cc(OC3CCOCC3)c3c(Nc4c(Cl)ccc5c4OCO5)ncnc3c2)CC1 [saracatinib]
Summary of the method: (§1)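 Aliquots of K562 cells (2×10^6 cells/mL) treated with 10 μM compound for 30 min were heated for 3 min over 48°C-58°C. After pooling and extraction in PBS with 0.5% NP-40 at 4°C, soluble protein from a 21,000xg, 90 min spin was quantified by TMTpro 16plex LC-MS/MS with channel sums equalised. Thermal stability is expressed against control samples, from duplicates, as a log2 fold change.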

[2] = compound: CN1CCN(c2nc(C3=C(c4c[nH]c5ccccc45)C(=O)NC3=O)c3ccccc3n2)CC1 [sotrastaurin]
Summary of the method: as §1

[3] = compound: CN1CC[C@H](c2c(O)cc(O)c3c(=O)cc(-c4ccccc4Cl)oc23)[C@H](O)C1 [alvocidib]
Summary of the method: as §1

[4] = compound: CN1CCc2c(c3ccccc3n2Cc2ccc(C(=O)NO)cc2)C1 [Tubastatin A]
Summary of the method: as §1

[5] = compound: CNC(=O)C1=CC=CC=C1NC2=NC(=NC=C2Cl)NC3=C(C=C(C=C3)N4CCOCC4)OC
Summary of the method: as §1

[6] = compound: CNC(=O)c1ccc(Nc2ncc(C(F)(F)F)c(NCc3nccnc3N(C)S(C)(=O)=O)n2)cc1 [defactinib]
Summary of the method: as §1

[7] = compound: CNCc1ccc(-c2[nH]c3cc(F)cc4c3c2CCNC4=O)cc1 [rucaparib]
Summary of the method: as §1

[8] = compound: CNc1nc(-c2ccc3c(N)n[nH]c3c2)cc(N2C[C@@H](C(=O)NC3CCCCC3)CC[C@H]2C)n1
Summary of the method: as §1

[9] = compound: COC(=O)N[C@@H](C)CNc1nccc(-c2cn(C(C)C)nc2-c2cc(Cl)cc(NS(C)(=O)=O)c2F)n1 [encorafenib]
Summary of the method: as §1

[10] = compound: COC(=O)[C@H](CCSC)NC(=O)C1=C(C=C(C=C1)NC[C@H](CS)N)C2=CC=CC=C2
Summary of the method: as §1

Chain of UniProt Q9NUY8 (Q9NUY8 whole entry, looked up): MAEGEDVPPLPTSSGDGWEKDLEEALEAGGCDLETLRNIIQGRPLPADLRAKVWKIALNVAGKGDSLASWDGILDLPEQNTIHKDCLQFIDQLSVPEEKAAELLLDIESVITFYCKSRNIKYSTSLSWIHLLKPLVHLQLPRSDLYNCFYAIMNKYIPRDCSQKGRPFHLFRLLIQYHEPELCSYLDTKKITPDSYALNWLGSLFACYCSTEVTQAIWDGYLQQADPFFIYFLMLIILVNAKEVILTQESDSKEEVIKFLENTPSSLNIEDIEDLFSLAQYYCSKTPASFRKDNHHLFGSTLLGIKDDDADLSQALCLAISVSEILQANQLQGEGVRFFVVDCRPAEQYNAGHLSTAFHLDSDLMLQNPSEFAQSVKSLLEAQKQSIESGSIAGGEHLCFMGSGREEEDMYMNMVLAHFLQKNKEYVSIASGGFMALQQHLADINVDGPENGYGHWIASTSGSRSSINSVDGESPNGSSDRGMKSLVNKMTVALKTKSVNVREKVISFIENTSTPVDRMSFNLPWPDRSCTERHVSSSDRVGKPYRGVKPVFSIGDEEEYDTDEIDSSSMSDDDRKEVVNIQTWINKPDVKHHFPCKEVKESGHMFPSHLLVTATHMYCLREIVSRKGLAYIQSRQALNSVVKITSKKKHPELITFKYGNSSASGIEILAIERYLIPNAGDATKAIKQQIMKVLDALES
Chain of UniProt Q8N357 (Q8N357 whole entry, looked up): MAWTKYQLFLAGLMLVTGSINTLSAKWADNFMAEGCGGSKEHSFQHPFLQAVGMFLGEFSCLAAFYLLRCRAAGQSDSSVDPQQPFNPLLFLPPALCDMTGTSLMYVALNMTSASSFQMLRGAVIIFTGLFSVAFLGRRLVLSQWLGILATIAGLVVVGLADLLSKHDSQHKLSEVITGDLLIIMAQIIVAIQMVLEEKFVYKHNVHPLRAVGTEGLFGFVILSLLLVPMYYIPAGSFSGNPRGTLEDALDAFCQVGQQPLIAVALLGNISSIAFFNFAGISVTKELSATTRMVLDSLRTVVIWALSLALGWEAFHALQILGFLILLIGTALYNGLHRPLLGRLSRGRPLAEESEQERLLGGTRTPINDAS
Chain of UniProt Q8TC07 (Q8TC07 whole entry, looked up): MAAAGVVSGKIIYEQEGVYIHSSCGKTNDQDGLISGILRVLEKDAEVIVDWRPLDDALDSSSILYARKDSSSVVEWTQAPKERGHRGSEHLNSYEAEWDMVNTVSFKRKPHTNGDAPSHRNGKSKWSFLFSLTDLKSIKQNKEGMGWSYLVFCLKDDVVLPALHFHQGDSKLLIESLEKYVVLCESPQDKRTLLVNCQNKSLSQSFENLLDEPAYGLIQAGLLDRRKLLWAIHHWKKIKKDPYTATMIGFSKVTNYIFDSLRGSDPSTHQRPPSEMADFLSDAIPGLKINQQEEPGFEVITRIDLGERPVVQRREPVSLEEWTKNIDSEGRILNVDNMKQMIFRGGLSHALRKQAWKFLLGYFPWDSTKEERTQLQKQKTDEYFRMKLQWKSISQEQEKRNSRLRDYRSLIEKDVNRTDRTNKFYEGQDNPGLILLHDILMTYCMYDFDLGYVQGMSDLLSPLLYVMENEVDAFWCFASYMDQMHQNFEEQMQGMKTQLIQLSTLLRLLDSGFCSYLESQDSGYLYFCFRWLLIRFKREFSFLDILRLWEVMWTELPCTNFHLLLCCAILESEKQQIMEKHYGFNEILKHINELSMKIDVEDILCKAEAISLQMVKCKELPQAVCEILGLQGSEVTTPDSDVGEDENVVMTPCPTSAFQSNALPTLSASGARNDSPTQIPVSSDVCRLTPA
Chain of UniProt Q01085 (Q01085 whole entry, looked up): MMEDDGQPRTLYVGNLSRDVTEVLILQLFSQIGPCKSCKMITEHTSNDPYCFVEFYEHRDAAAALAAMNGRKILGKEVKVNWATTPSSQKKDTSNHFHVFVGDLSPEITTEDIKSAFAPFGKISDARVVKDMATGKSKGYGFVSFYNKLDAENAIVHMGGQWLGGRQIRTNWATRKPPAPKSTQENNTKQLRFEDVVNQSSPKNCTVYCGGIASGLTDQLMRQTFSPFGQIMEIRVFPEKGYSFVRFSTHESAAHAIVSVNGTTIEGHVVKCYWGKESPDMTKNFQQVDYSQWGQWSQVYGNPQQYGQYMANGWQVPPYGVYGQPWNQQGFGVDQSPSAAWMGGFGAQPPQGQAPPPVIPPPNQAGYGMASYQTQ
Chain of UniProt Q6P1M0 (Q6P1M0 whole entry, looked up): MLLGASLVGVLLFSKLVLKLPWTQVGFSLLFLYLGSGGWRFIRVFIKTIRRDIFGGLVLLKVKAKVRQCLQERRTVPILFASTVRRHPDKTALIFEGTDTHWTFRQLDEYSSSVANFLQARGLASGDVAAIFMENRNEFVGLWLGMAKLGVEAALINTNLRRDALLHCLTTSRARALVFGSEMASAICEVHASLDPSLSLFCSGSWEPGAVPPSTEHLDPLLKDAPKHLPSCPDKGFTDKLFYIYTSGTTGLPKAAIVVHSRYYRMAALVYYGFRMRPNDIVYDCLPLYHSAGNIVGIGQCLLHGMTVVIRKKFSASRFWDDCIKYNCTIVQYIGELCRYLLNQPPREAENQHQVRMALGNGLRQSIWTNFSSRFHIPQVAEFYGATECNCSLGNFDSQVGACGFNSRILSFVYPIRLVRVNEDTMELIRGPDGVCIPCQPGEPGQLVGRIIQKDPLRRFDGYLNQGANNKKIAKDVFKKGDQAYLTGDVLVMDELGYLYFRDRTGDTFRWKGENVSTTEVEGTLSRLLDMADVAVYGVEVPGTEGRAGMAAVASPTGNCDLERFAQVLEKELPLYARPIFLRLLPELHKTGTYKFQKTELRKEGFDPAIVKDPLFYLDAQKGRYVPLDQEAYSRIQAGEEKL
Chain of UniProt Q9UNL2 (Q9UNL2 whole entry, looked up): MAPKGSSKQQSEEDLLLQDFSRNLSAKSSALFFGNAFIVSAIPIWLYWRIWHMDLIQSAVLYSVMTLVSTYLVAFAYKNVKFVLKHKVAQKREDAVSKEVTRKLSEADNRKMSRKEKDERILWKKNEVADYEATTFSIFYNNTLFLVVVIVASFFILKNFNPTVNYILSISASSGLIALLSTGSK
Chain of UniProt P78382 (P78382 whole entry, looked up): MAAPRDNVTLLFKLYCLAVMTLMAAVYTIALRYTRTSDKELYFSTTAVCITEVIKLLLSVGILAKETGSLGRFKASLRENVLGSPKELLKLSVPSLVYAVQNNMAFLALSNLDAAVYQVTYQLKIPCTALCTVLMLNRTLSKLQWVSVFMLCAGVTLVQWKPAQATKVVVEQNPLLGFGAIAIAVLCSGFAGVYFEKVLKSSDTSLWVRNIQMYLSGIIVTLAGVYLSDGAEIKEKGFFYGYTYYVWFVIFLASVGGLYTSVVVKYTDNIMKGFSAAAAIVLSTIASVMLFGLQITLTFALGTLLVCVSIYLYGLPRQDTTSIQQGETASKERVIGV
Chain of UniProt O60271 (O60271 whole entry, looked up): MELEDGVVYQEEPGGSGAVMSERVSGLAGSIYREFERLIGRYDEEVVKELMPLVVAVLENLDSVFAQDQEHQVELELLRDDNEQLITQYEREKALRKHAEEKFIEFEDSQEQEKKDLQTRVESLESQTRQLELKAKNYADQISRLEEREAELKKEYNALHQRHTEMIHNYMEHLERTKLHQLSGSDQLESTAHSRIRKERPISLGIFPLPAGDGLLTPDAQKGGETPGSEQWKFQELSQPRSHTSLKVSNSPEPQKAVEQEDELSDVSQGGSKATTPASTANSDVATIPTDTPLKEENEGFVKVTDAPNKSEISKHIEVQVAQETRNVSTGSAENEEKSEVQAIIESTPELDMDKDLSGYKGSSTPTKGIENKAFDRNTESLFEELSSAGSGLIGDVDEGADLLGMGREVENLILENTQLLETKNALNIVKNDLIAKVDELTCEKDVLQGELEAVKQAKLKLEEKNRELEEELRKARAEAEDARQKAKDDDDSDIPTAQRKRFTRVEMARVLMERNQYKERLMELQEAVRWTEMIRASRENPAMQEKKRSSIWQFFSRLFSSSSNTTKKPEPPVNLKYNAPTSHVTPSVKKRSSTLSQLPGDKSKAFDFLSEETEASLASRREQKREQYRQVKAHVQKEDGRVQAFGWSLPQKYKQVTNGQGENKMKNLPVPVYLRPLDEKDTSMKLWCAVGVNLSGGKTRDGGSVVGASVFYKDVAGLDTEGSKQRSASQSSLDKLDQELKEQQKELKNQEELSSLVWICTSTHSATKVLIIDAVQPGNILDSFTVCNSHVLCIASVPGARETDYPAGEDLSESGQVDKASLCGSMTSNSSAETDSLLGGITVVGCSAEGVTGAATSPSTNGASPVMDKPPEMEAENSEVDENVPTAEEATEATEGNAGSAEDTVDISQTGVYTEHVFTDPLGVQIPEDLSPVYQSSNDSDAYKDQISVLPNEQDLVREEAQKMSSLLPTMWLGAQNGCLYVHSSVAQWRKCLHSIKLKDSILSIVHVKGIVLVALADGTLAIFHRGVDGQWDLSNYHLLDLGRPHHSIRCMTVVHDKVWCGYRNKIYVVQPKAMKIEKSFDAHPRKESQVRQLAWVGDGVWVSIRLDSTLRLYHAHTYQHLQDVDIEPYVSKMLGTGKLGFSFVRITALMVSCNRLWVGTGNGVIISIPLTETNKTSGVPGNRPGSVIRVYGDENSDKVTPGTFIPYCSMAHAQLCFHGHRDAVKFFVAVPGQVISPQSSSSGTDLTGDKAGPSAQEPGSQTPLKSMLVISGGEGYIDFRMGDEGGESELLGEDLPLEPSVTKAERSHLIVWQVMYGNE
Chain of UniProt P63165 (P63165 whole entry, looked up): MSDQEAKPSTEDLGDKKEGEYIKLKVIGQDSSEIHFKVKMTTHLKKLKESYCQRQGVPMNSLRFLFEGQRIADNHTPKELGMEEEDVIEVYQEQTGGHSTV
Chain of UniProt Q16385 (Q16385 whole entry, looked up): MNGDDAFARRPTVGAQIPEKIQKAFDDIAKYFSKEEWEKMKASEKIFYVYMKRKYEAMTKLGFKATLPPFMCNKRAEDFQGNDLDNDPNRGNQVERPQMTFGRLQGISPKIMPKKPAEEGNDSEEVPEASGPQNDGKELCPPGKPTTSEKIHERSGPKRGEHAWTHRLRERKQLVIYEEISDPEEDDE

| Target | log2 fold change [1] | log2 fold change [2] | log2 fold change [3] | log2 fold change [4] | log2 fold change [5] | log2 fold change [6] | log2 fold change [7] | log2 fold change [8] | log2 fold change [9] | log2 fold change [10] |
| --- | --- | --- | --- | --- | --- | --- | --- | --- | --- | --- |
| STAM2 (UniProt O75886) | -0.093 | -0.011 | -0.097 | -0.014 | 0.035 | -0.095 | -0.035 | -0.02 | 0.027 | -0.019 |
| TARBP1 (UniProt Q13395) | 0.026 | -0.036 | -0.031 | -0.033 | 0.021 | -0.026 | 0.042 | -0.027 | -0.041 | 0.014 |
| SREK1 isoform 2 (UniProt Q8WXA9) | -0.034 | -0.106 | 0.005 | 0.061 | -0.422 | -0.371 | 0.083 | 0.013 | 0.059 | -0.007 |
| SULT1A1 (UniProt P50225) | 0.052 | -0.03 | -0.061 | -0.004 | 0.105 | -0.214 | -0.048 | 0.05 | 0.084 | -0.125 |
| SUMO1 (UniProt P63165) | -0.112 | 0.011 | 0.12 | -0.073 | 0.022 | -0.067 | 0.056 | -0.09 | -0.029 | 0.028 |
| TFAM (UniProt Q00059) | -0.017 | 0.052 | 0.116 | 0.052 | -0.008 | 0.107 | 0.042 | -0.01 | 0.039 | 0.047 |
| TBC1D15 isoform 3 (UniProt Q8TC07) | -0.01 | -0.117 | -0.054 | -0.011 | -0.014 | -0.09 | 0.059 | -0.012 | 0.068 | -0.003 |
| SLC35A1 (UniProt P78382) | 0.038 | 0.015 | 0.006 | -0.038 | -0.016 | -0.198 | 0.048 | -0.112 | 0.043 | -0.211 |
| SNX12 isoform 1 (UniProt Q9UMY4) | 0.035 | 0.07 | 0 | 0.013 | 0.059 | -0.025 | -0.025 | -0.028 | 0.15 | -0.037 |
| SSX2 (UniProt Q16385) | 0.017 | -0.028 | 0.024 | 0.062 | 0.066 | -0.114 | 0.025 | -0.078 | 0.021 | -0.012 |
| STIM1 (UniProt Q13586) | 0.003 | 0 | -0.075 | -0.029 | -0.001 | -0.048 | 0.011 | -0.047 | 0.052 | 0.032 |
| SSR3 isoform 2 (UniProt Q9UNL2) | 0.153 | 0.083 | -0.108 | -0.04 | 0.006 | -0.006 | -0.049 | -0.052 | 0.001 | 0.086 |
| TIAL1 isoform 2 (UniProt Q01085) | 0.015 | 0.025 | 0.036 | -0.052 | -0.019 | 0.077 | 0.066 | -0.042 | -0.034 | -0.014 |
| SMARCE1 (UniProt Q969G3) | -0.036 | -0.204 | -0.033 | 0.018 | -0.032 | 0.579 (active) | -0.016 | 0.023 | 0.166 | -0.199 |
| SLC27A4 (UniProt Q6P1M0) | -0.035 | 0.035 | -0.09 | -0.005 | -0.083 | -0.084 | 0.06 | 0.072 | 0.018 | -0.05 |
| STK39 (UniProt Q9UEW8) | -0.014 | -0.017 | 0.013 | 0.009 | -0.045 | -0.015 | 0.014 | -0.008 | 0.039 | 0.056 |

| Target | log2 fold change [1] | log2 fold change [2] | log2 fold change [3] | log2 fold change [4] | log2 fold change [5] | log2 fold change [6] | log2 fold change [7] | log2 fold change [8] | log2 fold change [9] | log2 fold change [10] |
| --- | --- | --- | --- | --- | --- | --- | --- | --- | --- | --- |
| SLK isoform 2 (UniProt Q9H2G2) | -0.015 | -0.192 | -0.031 | 0.025 | 0.079 | -0.089 | 0.048 | 0.02 | 0.052 | 0.012 |
| SLC39A11 (UniProt Q8N1S5) | 0.098 | 0.127 | 0.02 | -0.164 | -0.223 | 0.074 | -0.518 (active) | -0.015 | -0.077 | -0.082 |
| SUOX (UniProt P51687) | 0.02 | 0.013 | -0.047 | -0.031 | -0.01 | 0.031 | -0.037 | -0.022 | 0.001 | 0.042 |
| TFRC (UniProt P02786) | 0.008 | 0.005 | 0.01 | -0.028 | 0.029 | -0.03 | -0.003 | -0.056 | 0.019 | -0.004 |
| TBCD (UniProt Q9BTW9) | 0.003 | -0.056 | -0.096 | 0.05 | -0.016 | -0.056 | 0 | -0.031 | 0.018 | -0.007 |
| TAMM41 isoform 3 (UniProt Q96BW9) | -0.009 | -0.003 | 0.027 | -0.043 | -0.037 | 0.015 | 0.036 | -0.006 | 0.01 | -0.007 |
| SRSF4 (UniProt Q08170) | -0.065 | 0.028 | 0.135 | 0.17 | -0.283 | 0.045 | 0.165 | 0.013 | 0.154 | 0.023 |
| SPAG9 (UniProt O60271) | 0.014 | -0.037 | -0.047 | 0.003 | 0.02 | -0.044 | 0.049 | 0.034 | 0.023 | -0.011 |
| TBC1D23 (UniProt Q9NUY8) | -0.023 | -0.073 | -0.053 | 0.043 | -0.027 | -0.109 | -0.038 | -0.074 | 0.079 | -0.047 |
| TBC1D24 (UniProt Q9ULP9) | -0.025 | -0.016 | -0.379 (active) | -0.044 | -0.075 | -0.106 | -0.148 | 0.077 | -0.011 | -0.005 |
| SLC25A42 (UniProt Q86VD7) | 0.105 | 0.023 | 0 | -0.032 | 0.005 | 0.101 | 0.021 | 0.035 | -0.067 | 0.083 |
| TAOK1 (UniProt Q7L7X3) | 0.002 | -0.013 | -0.077 | 0.032 | -0.002 | -0.142 | 0.032 | 0.053 | -0.061 | -0.018 |
| SLC35F6 (UniProt Q8N357) | 0.182 | -0.071 | -0.002 | -0.05 | -0.025 | -0.043 | -0.004 | -0.247 | -0.042 | 0.007 |
| STXBP5 (UniProt Q5T5C0) | -0.014 | 0.019 | -0.085 | 0.01 | -0.023 | -0.011 | -0.002 | -0.032 | 0.028 | -0.003 |
| TECR (UniProt Q9NZ01) | -0.018 | -0.007 | -0.02 | -0.035 | -0.07 | -0.022 | 0.03 | -0.017 | 0.045 | -0.028 |
